Source: the antibiotic and cytotoxicity screens of Wong et al. (2023)
Out of some 39,000 compounds screened, about 3,300 (8.5%) were called active. The sample holds actives, similar compounds and a random draw of the others, so the mix is not that of the screen.

These compounds were tested on HepG2 (assay: cytotoxicity call (relative viability < 0.9)). Conditions: 10 µM.

| Structure (SMILES) | cytotoxicity call |
| --- | --- |
| C[C@H]1CN([C@@H](C)CO)S(=O)(=O)c2ccc(C3=CCCC3)cc2O[C@@H]1CN(C)C(=O)Cc1ccncc1 | inactive |
| C[C@@H]1CN([C@@H](C)CO)C(=O)c2cccc(NC(=O)Nc3cccc4ccccc34)c2O[C@H]1CN(C)S(=O)(=O)c1cccs1 | inactive |
| COc1cccc(NC(=O)N(C)C[C@@H]2OCc3ccccc3-c3c(n(C)c4ccccc34)C(=O)N([C@@H](C)CO)C[C@@H]2C)c1 | inactive |
| COc1ccc2c3c([nH]c2c1)[C@@H](CO)N(C[C@]13CN(Cc2ccccc2)C1)S(=O)(=O)c1cn(cn1)C | inactive |
| Cc1noc(C)c1S(=O)(=O)N(C)C[C@@H]1OCCCC[C@@H](C)Oc2ccc(NC(=O)Nc3cccc4ccccc34)cc2C(=O)N([C@H](C)CO)C[C@@H]1C | inactive |
| COC(=O)c1c2oc(c1C(=O)OC)C(=O)N[C@H](Cc1ccccc1)Cn1cc(nn1)CNC(=O)[C@@H](Cc1ccccc1)NC(=O)N[C@@H](COC(=O)NCCCCCC(=O)NO)CC2 | inactive |
| C[C@@H]1CN([C@@H](C)CO)C(=O)c2cccc(NS(C)(=O)=O)c2O[C@@H]1CN(C)C(=O)Nc1ccc(F)cc1 | inactive |
| C[C@H](CO)N1C[C@H](C)[C@H](CN(C)S(=O)(=O)c2ccc(Cl)cc2)OCCCC[C@H](C)Oc2ccc(NS(=O)(=O)c3ccc(F)cc3)cc2C1=O | active |
| C[C@@H]1CN([C@@H](C)CO)C(=O)c2cc(C#CCc3ccccc3)cnc2O[C@@H]1CN(C)C(=O)C1CCOCC1 | inactive |
| CC(=O)O[C@H]1CCS(=O)(=O)C1 | inactive |
| N=C(N)c1ccc(C(N)=O)cc1 | inactive |
| C[C@@]12CC[C@@H]3c4ccc(O)cc4C[C@H](CCCCCCCCC[S@@](=O)CCCC(F)(F)C(F)(F)F)[C@@H]3[C@@H]1CC[C@@H]2O | inactive |
| C[C@@H]1CN([C@H](C)CO)C(=O)c2cc(/C=C/c3ccccc3)cnc2O[C@@H]1CN(C)C(=O)Nc1ccc(C(F)(F)F)cc1 | active |
| C[C@@H]1CN([C@@H](C)CO)C(=O)c2cccc(NC(=O)C3CCCCC3)c2O[C@H]1CN(C)Cc1ccc(C(=O)Nc2ccccc2N)cc1 | inactive |
| C[C@@H]1CCCCO[C@@H](CN(C)C(=O)c2ccccc2)[C@@H](C)CN([C@H](C)CO)C(=O)c2cc(NC(=O)Nc3cccc4ccccc34)ccc2O1 | inactive |
| CNCC(=O)O | inactive |
| COCC(=O)N1C[C@H](C)[C@H](OC)CN(C)C(=O)c2cc(NC(=O)Nc3ccccc3)ccc2OC[C@H]1C | inactive |
| CN(C)C(=O)N[C@H]1CN(S(C)(=O)=O)[C@H]2CCCO[C@@H]12 | inactive |
| C[C@@H]1CN([C@H](C)CO)C(=O)c2cc(NC(=O)NC3CCCCC3)ccc2O[C@@H](C)CCCCO[C@@H]1CN(C)Cc1ccc2c(c1)OCO2 | active |
| Cc1noc(C)c1NC(=O)N(C)C[C@H]1Oc2c(NC(=O)Cn3cnnn3)cccc2C(=O)N([C@H](C)CO)C[C@@H]1C | inactive |
| COc1cc(C(=O)O[C@H]2CC[C@@]3(C)[C@@H]4CC[C@H]5[C@]6(O)C[C@H](O)[C@@]7(O)[C@@H](CN8C[C@@H](C)CC[C@H]8[C@@]7(C)O)[C@]6(O)C[C@@]53O[C@@]24O)cc(OC)c1OC | inactive |
| COc1ccccc1CNC(=O)C[C@H]1C[C@@H]2c3cc(NC(=O)c4ccc5c(c4)OCO5)ccc3O[C@@H]2[C@H](CO)O1 | inactive |
| COCc1nc(C)c(CN)s1 | inactive |
| C[C@@H]1CCCCO[C@@H](CN(C)C(=O)Nc2ccc(C(F)(F)F)cc2)[C@H](C)CN([C@@H](C)CO)C(=O)c2cc(NC(=O)Nc3ccc(F)cc3)ccc2O1 | inactive |

| Structure (SMILES) | cytotoxicity call |
| --- | --- |
| Nc1cc(-c2ccccc2)ccc1O | inactive |
| CC(C)[C@@H](CO)N1C(=O)[C@]2(C)[C@H]3C(=O)OCCC/C=C\[C@H]3O[C@]23C=CCN(c2ccc(Cl)cc2)C(=O)[C@@H]13 | inactive |
| Cc1noc(C)c1NC(=O)N(C)C[C@H]1Oc2c(NC(=O)c3cnccn3)cccc2C(=O)N([C@@H](C)CO)C[C@H]1C | inactive |
| COc1ccc(NC(=O)Nc2cccc3c2O[C@H](CN(C)Cc2ccc(Oc4ccccc4)cc2)[C@@H](C)CN([C@H](C)CO)C3=O)cc1 | inactive |
| Cc1noc(C)c1S(=O)(=O)Nc1cccc2c1O[C@@H](CN(C)Cc1ccc(Oc3ccccc3)cc1)[C@@H](C)CN([C@@H](C)CO)C2=O | inactive |
| C[C@@H]1CCCCO[C@H](CN(C)C(=O)Nc2ccc(F)cc2)[C@H](C)CN([C@@H](C)CO)C(=O)c2cc(NC(=O)C3CCCCC3)ccc2O1 | inactive |
| COc1ccc(S(=O)(=O)N(C)C[C@@H]2OCCCC[C@@H](C)Oc3ccc(NC(=O)CCC(F)(F)F)cc3C(=O)N([C@@H](C)CO)C[C@@H]2C)cc1 | inactive |
| CC(C)NC(=O)Nc1cccc2c1O[C@@H](CN(C)Cc1ccc(C(=O)O)cc1)[C@H](C)CN([C@H](C)CO)C2=O | inactive |
| COc1cc2nccc(Oc3ccc(NC(=O)c4cn(C(C)C)c(=O)n(-c5ccc(F)cc5)c4=O)cc3F)c2cc1OC | active |
| C[C@H]1CCCCO[C@@H](CN(C)Cc2ccccc2)[C@@H](C)CN([C@@H](C)CO)C(=O)c2cc(NC(=O)Nc3cccc4ccccc34)ccc2O1 | active |
| C[C@@H]1CN([C@@H](C)CO)C(=O)c2cccc(NC(=O)Nc3ccc(F)cc3)c2O[C@@H]1CN(C)Cc1ccc(Oc2ccccc2)cc1 | inactive |
| C[C@@H]1CN([C@H](C)CO)C(=O)c2cc(NS(=O)(=O)c3ccccc3)ccc2O[C@@H]1CN(C)Cc1ccc(-c2ccccc2)cc1 | inactive |
| C[C@@H]1CN([C@@H](C)CO)C(=O)Cc2cc(NS(=O)(=O)c3cccs3)ccc2O[C@H]1CN(C)Cc1ccncc1 | inactive |
| C[C@@H]1CCCCO[C@@H](CN(C)S(=O)(=O)c2ccc(F)cc2)[C@@H](C)CN([C@@H](C)CO)C(=O)c2cc(NC(=O)Cc3ccccc3)ccc2O1 | active |
| C[C@@H]1CCCCO[C@H](CN(C)C(=O)NC2CCCCC2)[C@H](C)CN([C@H](C)CO)C(=O)c2cc(NS(=O)(=O)c3ccc(F)cc3)ccc2O1 | active |
| O=C(Cc1cccs1)N1c2ccccc2Sc2ccccc21 | active |
| C[C@@H]1CN([C@@H](C)CO)C(=O)c2cc(NC(=O)Cc3cn(C)c4ccccc34)ccc2O[C@@H]1CN(C)Cc1ccc(Cl)c(Cl)c1 | active |
| CCC(=O)N[C@H]1CC[C@H](CC(=O)OC)O[C@@H]1CO | inactive |
| C[C@@H]1CN([C@H](C)CO)C(=O)c2cc(C3=CCCC3)cnc2O[C@@H]1CN(C)C(=O)Nc1ccc(C(F)(F)F)cc1 | active |
| COc1ccc(NC(=O)Nc2ccc3c(c2)C(=O)N([C@@H](C)CO)C[C@@H](C)[C@@H](CN(C)Cc2ccc(Oc4ccccc4)cc2)O3)cc1 | active |
| COc1ccc(CNC(=O)C[C@H]2C[C@@H]3c4cc(NS(=O)(=O)c5ccc(F)cc5)ccc4O[C@@H]3[C@@H](CO)O2)cc1 | inactive |
| COc1ccc(CCNC(=O)[C@@]2(Sc3ccc(C)cc3)CC(=O)N(Cc3ccccc3C(F)(F)F)[C@@H]2c2ccc(CO)cc2)cc1 | inactive |
| COc1cccc(C(=O)Nc2ccc3c(c2)C(=O)N(C)[C@@H]2CC[C@H](CC(=O)NCC4CC4)O[C@@H]2CO3)c1 | active |
| Cc1ccc(S(=O)(=O)NCC[C@@H]2CC[C@@H](NS(=O)(=O)c3ccccc3Cl)[C@@H](CO)O2)cc1 | inactive |
